Screen size: about 300,000 compounds; about 37,000 (12%) were called active. No stated cut-off is given here; in the data, active means max response mostly above about 13% (no sharp cut-off); inactive means mostly below about 14%. The sample as a whole holds a higher share of actives than the screen did.

This assay can be described thus: Cycloheximide Counterscreen for Small Molecule Inhibitors of Shiga Toxin. Further: read at 38.3 µM for the half of the compounds with a filed dose; 0% is about no effect. The following applies: cell reporter, cycloheximide protein synthesis inhibition counterscreen; stronger effect = higher value.
`COc1ccc([N+](=O)[O-])cc1NC(=O)CCc1ccccc1`: the max response is -3.85% (inactive).

Take `OCCN(Cc1ccccc1)Cc1ccc(Cl)cc1`: the max response is -2.21% (inactive).

As to `Cc1cccc(C)c1NC(=O)C1CCCN1C(=O)OC(C)(C)C` (stereo not given), the max response is 6.96% (inactive).

For the compound `Cc1ccc(S(=O)(=O)N(C)C)cc1NC(=O)COC(=O)C1COc2ccccc2O1` (stereo not given), the max response was -1.56% (inactive).

Take `O=[N+]([O-])c1ccc(N=Cc2c(O)ccc3ccccc23)cc1`: the max response was -1.91% (inactive).

Consider `Cc1ccc(S(=O)(=O)N[C@@H](Cc2ccccc2)C(=O)N2CCC(C(=O)N[C@H](C(=O)O)C(C)O)CC2)cc1` (stereo not given in full), for which the max response was -0.605% (inactive).

On to `Cc1ccc(NC(=O)N2CCC(O)(c3cccnc3)CC2)cc1`, for which the max response is -0.6% (inactive).

Regarding `C/C(=N\NC(=S)Nc1ccc(C)cc1)c1cc2ccccc2o1`, the max response is 20.6% (active).

On to `CCNC(=O)CCc1nc(-c2ccc(C(C)(C)C)cc2)no1`, for which the max response was 34.3% (active).

For the compound `NC(N)=Nc1nc2ccc(Br)cc2c(=O)[nH]1`, the max response is 1.64% (inactive).

As for `CC1(C)SC2C(NC(=O)COc3ccccc3)C(=O)N2C1C(=O)O` (stereo not given), the max response is -0.647% (inactive).

Take `Cc1ccc(NC(=O)CCC(=O)N/N=C/c2ccco2)c(C)c1`: the max response is -1.51% (inactive).

As to `Cn1c(CNC(=O)c2ccccc2F)nnc1SCc1ccc(F)cc1`, the max response was 6.96% (inactive).

Consider `COc1cc(OC)cc(-c2nnc(SCC(=O)Nc3ccc(C(=O)O)cc3)s2)c1`, for which the max response is -1.06% (inactive).

For `O=C(O)CCC(=O)O`, the max response is 7.04% (inactive).

Regarding `COc1ccccc1N1CC(C(=O)Nc2nnc(SCC(=O)NCC3CCCO3)s2)CC1=O` (stereo not given), the max response was 8.07% (inactive).

Consider `O=c1cc(-c2ccc(O)cc2)oc2c(-c3cc(-c4cc(=O)c5c(O)cc(O)cc5o4)ccc3O)c(O)ccc12`, for which the max response was -11.1% (inactive).

For `Cn1c(=O)c2c(nc(OCc3cccnc3)n2Cc2ccccc2)n(C)c1=O`, the max response was 14.9% (active).

As to `COc1ccc2ccccc2c1CNc1nnnn1C`, the max response was -2.6% (inactive).

In the case of `CC(C(=O)NCC1CCCCC1)N(C)Cc1cccc(Cl)c1` (stereo not given), the max response is -4.34% (inactive).

Take `CCC(=O)c1cc2c(cc1NC(=O)c1cccs1)OCCO2`: the max response is -4.08% (inactive).

On to `Cc1ccc(S(=O)(=O)N(C)CC(=O)NCCc2c[nH]c3ccccc23)cc1`, for which the max response is 0.209% (inactive).

Take `Cc1cc(=O)cc(C)n1-c1ccc(Cl)c(Cl)c1`: the max response was -2.09% (inactive).

As to `Cc1c(C(=O)OC(C)C)sc(NC(=O)c2cccnc2)c1C#N`, the max response was 1.72% (inactive).

With `COC(=O)c1nc(NC(=O)c2ccc(F)cc2)n[nH]1`, the max response was -1.65% (inactive).

For `COCc1nnc(NC(=O)CS(=O)(=O)Cc2ccccc2)s1`, the max response is 5.49% (inactive).

With `CCCCN1C(=O)/C(=C(/C#N)C(N)=O)c2ccccc21`, the max response was -9.26% (inactive).

Turning to `N#C/C(=C1\CCCN1)c1nc(-c2ccccc2)cs1`, the max response was 23% (active).

In the case of `CC(=O)Oc1ccccc1C1=NN(C(C)=O)C(c2ccccc2)C1` (stereo not given), the max response was 9.57% (inactive).

As to `Cc1ccc(-c2noc(CSc3nnnn3-c3ccccc3)n2)cc1`, the max response is 17.8% (active).

For `CN1CCN(/N=C/c2ccc(C#N)cc2)CC1`, the max response was 24.2% (active).

With `O=C(O)CN1c2cccc3cccc(c23)S1(=O)=O`, the max response was 8.16% (inactive).

For `Cc1cc(CNCc2c(C(=O)N(C)Cc3ccccc3)nc3ccccn23)nn1C`, the max response is 1.54% (inactive).

In the case of `S=c1[nH]nc(-c2ccco2)n1/N=C/c1ccccc1`, the max response was -1.31% (inactive).

Take `c1ccc2c(-c3nn4nnnc4c4ccccc34)cccc2c1`: the max response is 8.28% (inactive).

Take `O=C(O)c1ccc(/C=C2\SC(=S)N(NC(=O)c3ccc(Br)cc3)C2=O)cc1`: the max response was -2.52% (inactive).

Regarding `CC(Oc1cc2oc(=O)c3c(c2cc1Cl)CCCC3)C(=O)NCc1ccncc1` (stereo not given), the max response is -1.94% (inactive).

Consider `O=C1Nc2cc(C(=O)N3CCN(c4ccc(F)cc4)CC3)ccc2NC1CSCc1cccc(F)c1` (stereo not given), for which the max response is 2.89% (inactive).

Regarding `Clc1ccc(N/N=C/c2cccs2)nn1`, the max response was 22.2% (active).

Turning to `O=C(Cc1cccs1)N(CC1CCCO1)C1(C(=O)NC2CCCCC2)CCCCC1` (stereo not given), the max response is -1.59% (inactive).

Take `O=C(/C=C/c1ccc([N+](=O)[O-])o1)NNC(=O)c1ccc(F)cc1`: the max response was 71.2% (active).

On to `COc1cccc2c(C)c(C(=O)O)[nH]c12`, for which the max response was 33.1% (active).

For `Cc1cccn2c(=O)c3cc(C(=O)NC4CCCCC4)sc3nc12`, the max response is 7.47% (inactive).

Take `O=C(CN1CCCCCC1)Nc1ccc(Br)cc1[N+](=O)[O-]`: the max response is -2.43% (inactive).

As to `CCNC(=S)N1CCN(C(=O)c2ccco2)CC1`, the max response is -0.408% (inactive).

Turning to `CN(NC(=O)c1ccccc1F)c1nc(C(F)(F)F)nc2ccccc12`, the max response was -3.39% (inactive).

For `C=CCNc1cnn(-c2ccc(C)cc2)c(=O)c1Cl`, the max response was 66.7% (active).

As to `O=S(=O)(NCCc1csc(-c2ccccc2)n1)c1cccnc1`, the max response was 19.7% (active).

On to `Cc1c(Cl)c([N+](=O)[O-])nn1CC(=O)NCCCN1CCOCC1`, for which the max response is -1.84% (inactive).

`Cc1ccc(OS(=O)(=O)c2ccc(-c3csc(C)n3)s2)c(C)c1`: the max response was 1.06% (inactive).

As to `CC(=O)Nc1ccc(NC(=S)NC(=O)/C=C/c2ccccc2)cc1`, the max response was 4.54% (inactive).

Regarding `CC1CCCN(S(=O)(=O)c2ccc(-c3ccc(=O)[nH]n3)o2)C1` (stereo not given), the max response was -2.93% (inactive).

Turning to `Cc1[nH][nH]c(=O)c1C(c1ccc2c(c1)OCO2)c1c(C)[nH][nH]c1=O`, the max response is -0.172% (inactive).

`Cc1[nH]c2ccccc2c1/C=C(/C#N)C(=O)NC(C)C`: the max response is 16.8% (active).

In the case of `CN(C)/C=C(/C(=O)c1ccc(Cl)c(Cl)c1)c1nnnn1-c1ccccc1`, the max response is 0.0457% (inactive).

For `O=C(Cc1cccs1)Nc1ccc([N+](=O)[O-])cc1`, the max response is -1.6% (inactive).

In the case of `C[C@H]1[C@H]2c3nc4ccccc4n3C[C@H]1ON2C1CCCCC1`, the max response is 2.13% (inactive).

For the compound `Cc1cc(-c2csc(N)n2)c(C)n1Cc1ccccc1`, the max response was 22.9% (active).

For `CC[C@@H]1Cc2cc(O)ccc2C2=C1c1ccc(O)cc1C[C@H]2CC`, the max response is -6.86% (inactive).

On to `Cc1ccc(-n2ncc3c2CC(C)(C)CC3NC(=O)Cc2c(C)noc2C)cc1` (stereo not given), for which the max response was 1.83% (inactive).

Consider `COc1ccc(OC)c(CCNC(=O)CCn2ccc3cc(S(=O)(=O)N4CCCC4)ccc32)c1`, for which the max response is -1.39% (inactive).

Consider `Cc1cc(OCCN2CCCC2)cc(C(C)C)c1`, for which the max response was -2.45% (inactive).

As to `COc1cccc(NC(=O)N2CCCC2C(=O)NC2CCCCC2)c1` (stereo not given), the max response is -2.55% (inactive).

In the case of `O=C(Nc1nc2ccc([N+](=O)[O-])cc2s1)c1ccncc1`, the max response is 23.5% (active).

`O=C(NCCc1ccccn1)c1nc(Cn2cc([N+](=O)[O-])cn2)no1`: the max response is -3.93% (inactive).

For the compound `Cc1ccc(S(=O)(=O)N2CCC(Oc3ccc(-n4cnnn4)cc3)CC2)cc1`, the max response is -4.88% (inactive).

On to `Cc1ccc(NC(=O)C2CC2c2ccccc2)cc1` (stereo not given), for which the max response is 28.4% (active).

Take `Cc1ccc(C(=O)NCC(=O)OCC(=O)NC2CCCCCCC2)cc1`: the max response was -2.63% (inactive).

For `CCc1ccc(-c2nn(-c3ccccc3)cc2CSC(=N)N)cc1`, the max response was -12.4% (inactive).

Turning to `Cc1ccc(NC(=O)CNCc2ccccn2)cc1S(=O)(=O)N(C)C`, the max response was 19.5% (inactive).

`CCOc1ccc(NC(=O)CCC(=O)NNC(=O)NC2CCCCC2)cc1`: the max response is -3.92% (inactive).

As to `S=C(NNC(=S)NC1CC2C=CC1C2)NC1CC2C=CC1C2` (stereo not given), the max response was 9.74% (inactive).

On to `O=C(Nc1ccc2c(c1)CCC2)c1cccc(S(=O)(=O)N2CCN(c3ccc(F)cc3)CC2)c1`, for which the max response was 18.6% (active).

On to `COc1cccc2cc(C(=O)NCc3ccc(C)cc3)c(=N)oc12`, for which the max response is 3.84% (inactive).

As to `COc1ccc(C)cc1N(CC(=O)N1CCCC1)S(=O)(=O)c1ccccc1`, the max response was 9.95% (inactive).

For the compound `CCC(C)N1CC(=O)N2Cc3[nH]c4ccccc4c3C[C@H]2C1=O` (stereo not given in full), the max response is -5.44% (inactive).

In the case of `CCOC(=O)CSc1ccccn1`, the max response was -1.11% (inactive).

`O=C(COC(=O)CNC(=O)c1ccco1)Nc1ccc(F)cc1`: the max response was -3.97% (inactive).

For the compound `CNC(=O)CSc1nnc(CCc2ccccc2)n1-c1ccccc1`, the max response was 1.1% (inactive).

With `CN(C)CCN(Cc1ccccc1)S(=O)(=O)c1csc(C(N)=O)c1`, the max response was -8.34% (inactive).

In the case of `Cc1cccc(N(C)C(=O)c2cc(S(=O)(=O)N3CCCCC3)c[nH]2)c1`, the max response was -1.63% (inactive).

`COc1cccc(CNC(=O)CCC2CCCN(Cc3ccc(OC(F)F)cc3)C2)c1` (stereo not given): the max response was -2.71% (inactive).

For `COc1ccc(C(=O)NC(C)c2nccs2)cc1OC1CCN(C(C)C)CC1` (stereo not given), the max response was -0.856% (inactive).

Take `COCCOC(=O)c1c(C)oc2cc(Br)c(OCC(N)=O)cc12`: the max response was -1.75% (inactive).

On to `COC(=O)c1cccc(NS(C)(=O)=O)c1`, for which the max response was -1.63% (inactive).

`Cc1ccc(C)c(NC(=O)CCC(=O)NNC(=O)c2cccs2)c1`: the max response was 5.25% (inactive).

With `CCOC(=O)c1cc(C)nc(S(C)(=O)=O)c1C#N`, the max response was 24.3% (active).

For `COCCNC(=O)COc1ccc(N(C)S(=O)(=O)c2ccc3ccccc3c2)cc1`, the max response is -5.19% (inactive).

Consider `CC(NS(=O)(=O)c1ccc(OCC(=O)N2CCCC2)cc1)c1ccccc1` (stereo not given), for which the max response is -1.86% (inactive).

In the case of `COC(=O)c1ccc(NCC(=O)c2ccccc2)cc1`, the max response was 29.7% (active).

Take `Cc1ccc(S(=O)(=O)N(Cc2cc3ccccc3[nH]c2=O)CC2CCCO2)cc1` (stereo not given): the max response is -1.24% (inactive).

On to `CN(NS(=O)(=O)c1cccs1)c1ncc(C(F)(F)F)cc1Cl`, for which the max response is -0.853% (inactive).

Consider `COc1ccc(-c2cc(=O)c3c(O)cc(O[C@@H]4O[C@H](CO[C@@H]5O[C@@H](C)[C@H](O)[C@@H](O)[C@H]5O)[C@@H](O)[C@H](O)[C@H]4O)cc3o2)cc1O`, for which the max response was -0.55% (inactive).

On to `c1ccc(-n2ncc3c2ncn2c(C4CCCCC4)nnc32)cc1`, for which the max response is -1.23% (inactive).

On to `Cc1ccc(CNC(=O)Cn2cnc(S(=O)(=O)N3CCCCC3)c2)o1`, for which the max response is 6.21% (inactive).

Values taken from PubChem BioAssay AID2314 (National Center for Advancing Translational Sciences (NCATS), 2010).
